Measured values from PubChem BioAssay (Tox21).
Inconclusive results are not listed. Activity calls are given as the source filed them. Unless noted, calls follow the shape of the dose curve; as a rule, active = well fitted curve in the direction sought with a large enough effect in the repeat runs; inconclusive = weak or mixed curves; inactive = no such curve, though single readings can be large; an effect the other way counts as inactive or inconclusive.

Columns and labels:
[1] = target: Thyrotropin receptor (Homo sapiens) (UniProt P16473); assay: qHTS assay to identify small molecule agonists of the thyroid stimulating hormone receptor (TSHR) signaling pathway (AID 1224843; calls by dose curve; also: nearly all actives have a fitted effect of over 45% in size)
Summary of the method: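 Agonist-mode screen: TSHR HEK293 cells received test chemicals for half an hour at room temperature, then HTRF cAMP detection reagents for one hour prior to fluorescence measurement. Each chemical ran as a 15-concentration series, triplicated.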

[2] = qHTS assay to identify small molecule agonists of the hypoxia (HIF-1) signaling pathway - cell viability counter screen (AID 1224844; calls by dose curve; also: nearly all actives have a fitted effect of over 50% in size)
Summary of the method: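 Same wells as the HIF-1 reporter screen; ME-180 cells carrying HRE-bla, 17 hr treatment at 37C; CellTiter-Glo luminescence read after 30 min at room temperature.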

[3] = qHTS assay to identify small molecule agonists of H2AX (AID 1224845; active = well fitted activation curve with a large enough effect in the signal ratio in the repeat runs, not every such curve was filed as active; the % refers to the signal ratio)
Summary of the method: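 Wild-type CHO-K1 cells, plated overnight, exposed 3hr at 37C to 15 concentrations (0.76% DMSO final). Lysed, then HTRF anti-pH2AX (S139) cryptate and anti-H2AX-d2 antibodies, 24 hr room temperature; 665/620 nm emission read.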

[4] = qHTS assay to identify small molecule agonists of the hypoxia (HIF-1) signaling pathway (AID 1224846; active = well fitted activation curve with a large enough effect in the signal ratio in the repeat runs, not every such curve was filed as active; the % refers to the signal ratio)
Summary of the method: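 In ME-180 cells bearing an HRE-bla construct, 17 h treatment with DMSO-dissolved compounds at 37C was followed by CCF4-AM loading to quantify reporter induction.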

[5] = qHTS assay to identify small molecule agonists of H2AX - cell viability counter screen (AID 1224847; calls by dose curve; also: top concentration of the series differs between compounds; nearly all actives have a fitted effect of over 30% in size)
Summary of the method: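 CHO-K1 cells plated overnight at 37C, then exposed 3 h at 37C to compounds at 15 concentrations (0.76% DMSO final). Viability by CellTiter-Glo luminescence after 30 min at room temperature.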

[6] = qHTS assay to identify small molecule antagonists of the estrogen related receptor (ERR) signaling pathway from Tox21 library (AID 1224848); also: nearly all actives have a fitted effect of over 50% in size
Summary of the method: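 Quantitative high-throughput format: ERR reporter cells (2,000/well) pre-incubated 6 h, treated 18 h at 37 C with compounds in DMSO alongside positive and negative controls, then read by ONE-Glo luminescence.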

[7] = qHTS assay to identify small molecule agonists of the estrogen related receptor (ERR) signaling pathway from Tox21 library (AID 1224849; calls by dose curve; also: nearly all actives have a fitted effect of over 15% in size); conditions: ERR reporter cell line, ONE-Glo luciferase, 18 h; at 92.4 µM (top of the series) unless noted
Summary of the method: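 Reporter cells (ERR, NTP source) treated with Tox21 10K compounds 18 h, 37 C. Readout: ONE-Glo luminescence, 30 min RT.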

[8] = qHTS RealTime-Glo MT Cell Viability Assay in HepG2 cells - 24 hour (AID 1224867); also: nearly all actives have a fitted effect of over 50% in size
Summary of the method: (§1)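 HepG2 cells (600/well) were dispensed with RealTime-Glo reagents, incubated 5 h at 37 °C, then treated with compounds in DMSO for up to 40 h. Nonlytic NanoLuc luminescence reflecting viable cells was read at each stated time point.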

[9] = qHTS RealTime-Glo MT Cell Viability Assay in HEK293 cells - 32 hour (AID 1224868); also: top concentration of the series differs between compounds; nearly all actives have a fitted effect of over 50% in size
Summary of the method: (§2)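 HEK293 cells seeded with NanoLuc/prosubstrate reagent, rested 5 h at 37 C, then dosed and kept at 37 C up to 40 h. Nonlytic real-time luminescence from viable cells read at 0, 8, 16, 24, 32 and 40 h.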

[10] = A CellTox Green Cytotoxicity Assay to monitor cytotoxicity in HEK293 cells - 0 hour (AID 1224869); also: nearly all actives have a fitted effect of over 50% in size
Summary of the method: (§3)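 Homogeneous no-lysis format: HEK293 cell suspension mixed with CellTox Green reagent, seeded, incubated 5 h at 37 C/5% CO2, then dosed by pintool with compound in DMSO.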

[11] = A CellTox Green Cytotoxicity Assay to monitor cytotoxicity in HEK293 cells - 40 hour (AID 1224871); also: nearly all actives have a fitted effect of over 45% in size
Summary of the method: as §3

[12] = qHTS RealTime-Glo MT Cell Viability Assay in HEK293 cells - 16 hour (AID 1224872)
Summary of the method: as §2

[13] = qHTS RealTime-Glo MT Cell Viability Assay in HepG2 cells - 8 hour (AID 1224873); also: nearly all actives have a fitted effect of over 55% in size
Summary of the method: (§4)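 HepG2 cells (600/well) mixed with RealTime-Glo MT reagent, settled 5 h at 37 C/5% CO2 before compound addition. Nonlytic NanoLuc luminescence from viable-cell prosubstrate reduction read repeatedly during 40 h treatment at 37 C.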

[14] = qHTS RealTime-Glo MT Cell Viability Assay in HEK293 cells - 40 hour (AID 1224874); conditions: RealTime-Glo luminescence; max response: hits give low values; also: nearly all actives have a fitted effect of over 50% in size
Summary of the method: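 Measured as luminescence from the same continuously cultured HEK293 wells at successive time points (0, 8, 16, 24, 32, 40 h) after compound addition. Reagent present from seeding; dosing at 5 h; incubation 37 C.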

[15] = A CellTox Green Cytotoxicity Assay to monitor cytotoxicity in HEK293 cells - 24 hour (AID 1224875); also: nearly all actives have a fitted effect of over 45% in size
Summary of the method: as §3

[16] = A CellTox Green Cytotoxicity Assay to monitor cytotoxicity in HepG2 cells - 16 hour (AID 1224876); also: nearly all actives have a fitted effect of over 45% in size
Summary of the method: (§5)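 Fluorescent DNA-binding dye, 600 HepG2 cells/well, 5 h preincubation then compound in DMSO; same plates read at 0–40 h, 37 C.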

[17] = qHTS RealTime-Glo MT Cell Viability Assay in HepG2 cells - 32 hour (AID 1224877); also: nearly all actives have a fitted effect of over 55% in size
Summary of the method: as §1

[18] = A CellTox Green Cytotoxicity Assay to monitor cytotoxicity in HepG2 cells - 40 hour (AID 1224879); also: nearly all actives have a fitted effect of over 40% in size
Summary of the method: as §5

[19] = qHTS RealTime-Glo MT Cell Viability Assay in HepG2 cells - 40 hour (AID 1224870); also: nearly all actives have a fitted effect of over 50% in size
Summary of the method: as §4

[20] = A CellTox Green Cytotoxicity Assay to monitor cytotoxicity in HepG2 cells - 24 hour (AID 1224878); also: nearly all actives have a fitted effect of over 45% in size
Summary of the method: as §5
% is scaled to controls: 0 for no effect and ±100 for the full control effect.

Sequence of Thyrotropin receptor (Homo sapiens) (P16473 whole entry, looked up): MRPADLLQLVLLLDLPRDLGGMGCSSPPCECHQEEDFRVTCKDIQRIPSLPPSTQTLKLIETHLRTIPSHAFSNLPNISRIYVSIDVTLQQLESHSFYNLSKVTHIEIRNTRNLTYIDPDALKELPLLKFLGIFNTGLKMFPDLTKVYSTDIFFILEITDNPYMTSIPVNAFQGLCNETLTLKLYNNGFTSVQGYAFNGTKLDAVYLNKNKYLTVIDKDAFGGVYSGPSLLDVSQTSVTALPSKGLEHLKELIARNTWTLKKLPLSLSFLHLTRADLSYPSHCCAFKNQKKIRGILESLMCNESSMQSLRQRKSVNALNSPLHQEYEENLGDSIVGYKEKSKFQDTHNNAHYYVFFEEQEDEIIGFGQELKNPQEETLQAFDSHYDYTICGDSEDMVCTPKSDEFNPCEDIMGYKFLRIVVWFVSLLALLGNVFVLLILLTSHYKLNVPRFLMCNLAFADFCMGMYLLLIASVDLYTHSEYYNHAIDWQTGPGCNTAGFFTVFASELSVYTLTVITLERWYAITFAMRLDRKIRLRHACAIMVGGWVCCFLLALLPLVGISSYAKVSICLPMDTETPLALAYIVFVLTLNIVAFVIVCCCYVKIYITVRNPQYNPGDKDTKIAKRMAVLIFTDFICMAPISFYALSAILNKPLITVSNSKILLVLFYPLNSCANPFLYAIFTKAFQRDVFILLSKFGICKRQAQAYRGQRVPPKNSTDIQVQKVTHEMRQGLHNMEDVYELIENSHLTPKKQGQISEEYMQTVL

COC(=O)C1CC(=O)C(C(=O)OC)CC1=O (stereo not drawn)
inactive: activation [1] -7.69% [at 8.39 µM] | activity change, negative = cytotoxicity [2] 4.68% [at 6.97 µM] | activation (H2AX phosphorylation) [3] 1.21% [at 14 µM] | activation [4] 0.935% [at 7.01 µM] | activity change, negative = cytotoxicity [5] -2.76% [at 14 µM] | activity, negative = inhibition [6] -0.445% [at 8.39 µM] | activity change, positive = activation [7] -0.229% [at 8.39 µM] | activity change, negative = cytotoxicity [8] 1.03% [at 6.97 µM] | activity change, negative = cytotoxic [9] 1.1% [at 6.97 µM] | cytotoxicity [10] -3.09% [at 6.97 µM] | cytotoxicity increase [11] 1.85% [at 6.97 µM] | activity change, negative = cytotoxicity [12] 7.32% [at 6.97 µM] | viability change, negative = cytotoxic [13] -14.8% [at 6.97 µM] | max response [14] -0.164% | activity change [15] 2.42% [at 6.97 µM] | cytotoxicity increase [16] -5.58% [at 6.97 µM] | activity change, negative = cytotoxic [17] 12.6% [at 6.97 µM] | cytotoxicity increase [18] -13.2% [at 6.97 µM]

Cc1cccc(C)c1NC(=O)c1ccccc1C(=O)O
inactive: Potency [1] | outcome [2] | outcome [3] | outcome [4] | Potency [5] | Potency [6] | activity change, positive = activation [7] 2.58% [at 42.5 µM] | outcome [8] | Potency [9] | outcome [10] | outcome [19] | Potency [11] | Potency [12] | outcome [13] | max response [14] 2.81% | outcome [15] | outcome [16] | outcome [17] | outcome [20] | Potency [18]

O=C1O[C@@H]2[C@@H](O)[C@H](O)O[C@@H]2[C@H]1O
inactive: Potency [1] | outcome [2] | outcome [3] | outcome [4] | Potency [5] | Potency [6] | activity change, positive = activation [7] -1.02% | outcome [8] | Potency [9] | outcome [10] | Potency [11] | Potency [12] | outcome [13] | max response [14] -0.399% | outcome [15] | outcome [16] | outcome [17] | outcome [20] | Potency [18]

COC(=O)c1ccccc1C(=O)c1ccc(OCCN2CCCCC2)cc1
inactive: Potency [1] | outcome [2] | outcome [3] | outcome [4] | Potency [5] | Potency [6] | activity change, positive = activation [7] 1.12% [at 42.5 µM] | outcome [8] | Potency [9] | outcome [10] | outcome [19] | Potency [11] | Potency [12] | outcome [13] | max response [14] -12% | outcome [15] | outcome [16] | outcome [20] | Potency [18]

COC(=O)CCCCCCCC(=O)OC
inactive: Potency [1] | outcome [2] | outcome [3] | outcome [4] | Potency [5] | Potency [6] | activity change, positive = activation [7] 1.98% | Potency [9] | outcome [10] | outcome [19] | Potency [11] | Potency [12] | outcome [13] | max response [14] 11.9% | outcome [15] | outcome [16] | outcome [17] | outcome [20] | Potency [18]

O=S(=O)(O)c1ccc2cc(O)c(S(=O)(=O)O)cc2c1
inactive: Potency [1] | outcome [2] | outcome [3] | outcome [4] | Potency [5] | outcome [8] | Potency [9] | outcome [10] | outcome [19] | Potency [11] | Potency [12] | outcome [13] | max response [14] -1.21% | outcome [15] | outcome [16] | outcome [17] | outcome [20] | Potency [18]

COc1ccc(OC)c(Cl)c1
inactive: Potency [1] | outcome [2] | outcome [3] | outcome [4] | Potency [5] | Potency [6] | activity change, positive = activation [7] -2.23% | Potency [9] | outcome [10] | Potency [11] | Potency [12] | outcome [13] | max response [14] 5.92% | outcome [15] | outcome [16] | outcome [17] | Potency [18]

CC(C)=CCOC(=O)c1ccccc1
inactive: Potency [1] | outcome [2] | outcome [3] | outcome [4] | Potency [5] | Potency [6] | activity change, positive = activation [7] 2.82% | Potency [9] | outcome [10] | outcome [19] | Potency [12] | outcome [13] | max response [14] -0.369% | outcome [15] | outcome [17]

COc1ccc2nc(SCc3ncc(C)c(OC)c3C)[nH]c2c1
inactive: Potency [1] | outcome [2] | outcome [3] | outcome [4] | Potency [5] | Potency [6] | activity change, positive = activation [7] -13.6% [at 42.5 µM] | outcome [8] | outcome [10] | Potency [11] | outcome [13] | outcome [16] | outcome [17] | Potency [18]

CNC(=O)[C@H]1O[C@@H](n2cnc3c(NCc4cc(Cl)ccc4OCc4cc(C)no4)ncnc32)[C@H](O)[C@@H]1N
inactive: Potency [1] | outcome [2] | outcome [3] | outcome [4] | Potency [5] | Potency [6] | activity change, positive = activation [7] -1.8% | Potency [9] | outcome [10] | outcome [19] | Potency [11] | Potency [12] | outcome [13] | max response [14] 0.414% | outcome [15] | outcome [16] | outcome [20] | Potency [18]

CCOc1cc(NC(C)=O)ccc1C(=O)OC
inactive: Potency [1] | outcome [2] | outcome [3] | outcome [4] | Potency [5] | Potency [6] | activity change, positive = activation [7] -6.13% [at 42.5 µM] | Potency [9] | outcome [10] | outcome [19] | Potency [12] | outcome [13] | max response [14] -4.96% | outcome [15] | outcome [16] | outcome [17] | outcome [20] | Potency [18]

CC(C)OC(=O)CCCCC(=O)OC(C)C
inactive: Potency [1] | outcome [2] | outcome [3] | outcome [4] | Potency [5] | outcome [8] | Potency [9] | outcome [10] | outcome [19] | Potency [11] | Potency [12] | outcome [13] | max response [14] 13.3% | outcome [15] | outcome [16] | outcome [17] | outcome [20] | Potency [18]
